The full list was thinned out, with hits kept by preference.
CHX counter – counter-screen for Shiga toxin inhibitors: cycloheximide protein synthesis inhibition; 300,000 compounds, 12% hits; max response, %; AID 2314; cell reporter, cycloheximide protein synthesis inhibition counterscreen; in the data active = max response mostly above about 13%, no sharp cut-off; inactive = mostly below about 14%; also: read at 38.3 µM for the half of the compounds with a filed dose
RE007 growth inh – less growth of the S. pombe RE007 Vpr strain. S. pombe RE007 Vpr strain, BacTiter-Glo ATP luminescence, 24 h. Potency, µM (highest dose often 92.2 µM), hits mostly inhibitors. 360,000 compounds, 0.21% hits. AID 651644; active = well fitted falling curve with a large enough effect; inconclusive = small, poorly fitted or top-dose-only effect; inactive = no such curve, though single readings can be large or run the other way; also: nearly all actives have a fitted effect of over 50% in size
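Fission yeast strain RE007, carrying one chromosomally integrated HIV-1 vpr copy, was seeded at OD 0.01 in PMG+AL medium with 23 nL pinned compound. After 24 h at 30 °C and 99% humidity, viability was read by BacTiter-Glo luminescence.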
Tb PYK inh – T. brucei pyruvate kinase inhibition; TbPYK enzyme, Kinase-Glo Plus ATP luminescence, 45 min; Potency, µM (titrated, usually from 76.8 µM), usual class: inhibitors; 410,000 compounds, 0.12% hits; AID 624173; also: nearly all actives have a fitted effect of over 50% in size
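T. brucei PYK with substrate was exposed to pin-transferred compounds across a concentration series, then started with 130 uM ADP (final). After 45 min at room temperature, Kinase-Glo Plus luminescence was read, normalized and curve-fitted.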
Giardia FBPA inh-1 – Giardia lamblia aldolase inhibition. 290,000 compounds, 0.71% hits. AID 2451. purified Giardia FBPA. Potency, µM (top dose mostly 59.6 µM), hits mostly inhibitors; also: nearly all actives have a fitted effect of over 55% in size
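40 nM FBPA preincubated 10 min at RT with compound (up to 57.5 uM final), then substrate plus GAPDH/TPI/NAD/arsenate coupling and diaphorase/resazurin added. Fluorescence read after 20 min at RT, 525/598 nm.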
Shiga toxin inh – inhibitors of Shiga toxin in Vero cells. 290,000 compounds, 9.2% hits. AID 2315. inhibition, % at 38.7 µM. Vero cells, Shiga toxin protein synthesis inhibition reporter; in the data active = inhibition mostly above about 28%, no sharp cut-off; inactive = mostly below about 43%
LmPK inh – inhibitors of Leishmania mexicana pyruvate kinase. Q27686. purified LmPK, Kinase-Glo ATP luminescence, 1 h. Potency, µM (titrated, usually from 57.5 µM), most hits filed as inhibitors. 290,000 compounds, 0.37% hits. AID 1721
Target sequence (Q27686 whole entry, looked up): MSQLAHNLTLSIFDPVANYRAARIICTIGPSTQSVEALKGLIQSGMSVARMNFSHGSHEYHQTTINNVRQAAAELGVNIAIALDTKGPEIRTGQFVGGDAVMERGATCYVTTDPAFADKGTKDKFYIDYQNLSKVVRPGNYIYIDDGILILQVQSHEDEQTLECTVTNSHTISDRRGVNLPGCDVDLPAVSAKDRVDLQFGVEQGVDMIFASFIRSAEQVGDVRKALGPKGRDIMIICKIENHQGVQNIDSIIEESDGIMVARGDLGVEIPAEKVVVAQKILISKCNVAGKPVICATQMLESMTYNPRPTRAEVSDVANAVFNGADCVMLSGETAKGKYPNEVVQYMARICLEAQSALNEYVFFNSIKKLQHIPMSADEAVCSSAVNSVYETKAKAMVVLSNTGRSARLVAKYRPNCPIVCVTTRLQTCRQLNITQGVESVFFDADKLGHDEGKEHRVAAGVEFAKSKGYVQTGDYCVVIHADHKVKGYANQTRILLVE
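ATP generated from ADP (0.1 mM) and PEP (0.5 mM) by 0.1 nM LmPK over 1 h at room temperature (pH 7.2 imidazole buffer) was detected by coupled luciferase luminescence. Values were normalized to uninhibited and no-enzyme wells.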
Giardia growth – Giardia lamblia growth inhibition; shares compounds with Giardia FBPA inh-1; Potency, µM (doses to about 57.5 µM), usual class: inhibitors; 1,500 compounds, 5% hits; Giardia lamblia trophozoite growth inhibition;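 also: trophozoites exposed to compound for 48 h at 37 °C; nearly all actives have a fitted effect of over 70% in size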
Mammal cell tox – mammalian cytotoxicity of Giardia aldolase inhibitor hits; shares compounds with Giardia FBPA inh-1; mammalian cell viability counter-screen, qHTS; Potency, µM (highest dose often 57.5 µM), most hits filed as inhibitors; 1,500 compounds, 4% hits; AID 2786;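 also: Chinese hamster ovary cells used as mammalian cytotoxicity surrogate; viability measured as cellular ATP by luminescence; compound exposure lasted 48 h before reading; nearly all actives have a fitted effect of over 60% in size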
Giardia FBPA inh-2 – confirmation of Giardia fructose-bisphosphate aldolase inhibitors | shares compounds with Giardia FBPA inh-1 | AID 2787 | Potency, µM (top dose mostly 57.5 µM), usual class: inhibitors | 1,500 compounds, 5% hits | purified Giardia aldolase enzyme activity, qHTS; also: nearly all actives have a fitted effect of over 45% in size
Rabbit aldolase – rabbit FBP aldolase inhibition by Giardia aldolase hits | Rabbit muscle FBPA enzyme inhibition, selectivity counter-screen | Potency, µM (doses to about 57.5 µM), usual class: inhibitors | 1,500 compounds, 4% hits | shares compounds with Giardia FBPA inh-1; also: nearly all actives have a fitted effect of over 60% in size
GAPDH coupling – GAPDH inhibition flagged for Giardia aldolase hits | shares compounds with Giardia FBPA inh-1 | GAPDH coupling enzyme counterscreen, biochemical, qHTS | Potency, µM (top dose mostly 57.5 µM), actives largely listed as inhibitors | 1,500 compounds, 6% hits | AID 2795; also: nearly all actives have a fitted effect of over 55% in size
A number is an active result; [ ] = another dose, or the depositor's remark. Unless noted, calls follow the shape of the dose curve; as a rule, active = well fitted curve in the direction sought with a large enough effect; inconclusive = small, poorly fitted or top-dose-only effect, or another doubt; inactive = no such curve, though single readings can be large; an effect the other way counts as inactive or inconclusive.

`Cc1ccc(NC(=O)N2CCN(C)c3ncccc32)cc1C` gave Tb PYK inh inactive.
Screening O=C(CNCc1ccccn1)Nc1cc(C(F)(F)F)ccc1N1CCOCC1 returned CHX counter inactive, RE007 growth inh inconclusive, Tb PYK inh inactive, Giardia FBPA inh-1 16µM, Shiga toxin inh inactive, LmPK inh inactive, Giardia growth inconclusive, Mammal cell tox inactive, Giardia FBPA inh-2 inactive, Rabbit aldolase inactive and GAPDH coupling inactive.
O=C(CCC1CCCC1)NCc1ccccn1 was read as CHX counter inactive, RE007 growth inh inactive, Tb PYK inh inactive, Giardia FBPA inh-1 inactive, Shiga toxin inh inactive and LmPK inh inactive.
For C=C1CCC[C@]2(C)C[C@H]3OC(=O)C(CNCCN(CC)CC)[C@H]3CC12 (some centres not stated) the results were CHX counter inactive, RE007 growth inh inactive, Tb PYK inh inactive, Giardia FBPA inh-1 16µM, Shiga toxin inh inactive, LmPK inh inactive, Giardia growth inconclusive, Mammal cell tox inactive, Giardia FBPA inh-2 inactive, Rabbit aldolase inactive and GAPDH coupling inactive.
`Cc1cc(C)cc(OCC(=O)O/N=C(\N)c2ccccn2)c1` gave CHX counter inactive, RE007 growth inh inactive, Tb PYK inh inactive, Giardia FBPA inh-1 inactive, Shiga toxin inh inactive and LmPK inh inactive.
Cc1ccc(NC(=O)CN(C)C(=O)COc2cccc3cccnc23)cc1 was read as CHX counter inactive, RE007 growth inh inactive, Tb PYK inh inactive, Giardia FBPA inh-1 11µM, Shiga toxin inh inactive, LmPK inh inactive, Giardia growth inactive, Mammal cell tox inactive, Giardia FBPA inh-2 13µM, Rabbit aldolase inconclusive and GAPDH coupling inconclusive.
Screening CN(C)C(CNC(C(=O)Nc1ccc([N+](=O)[O-])cc1Br)c1ccccc1)c1ccccc1 (configuration not stated) returned CHX counter inactive, RE007 growth inh inactive, Tb PYK inh inactive, Giardia FBPA inh-1 20µM, Shiga toxin inh inactive, LmPK inh inactive, Giardia growth inactive[10.4 µM], Mammal cell tox inactive, Giardia FBPA inh-2 inactive, Rabbit aldolase inactive and GAPDH coupling inactive.
Screening CCc1nc2ccc(C(=O)NCCCN3CCCC3=O)cn2c1N(C)C(=O)c1cccc(OC)c1 returned RE007 growth inh inactive and Tb PYK inh inactive.
`COc1ccc(CCn2c(NN=C3CCCCC3)nc3c2c(=O)[nH]c(=O)n3C)cc1` gave CHX counter inactive, RE007 growth inh inactive, Tb PYK inh inactive, Giardia FBPA inh-1 4.5µM, Shiga toxin inh inactive, LmPK inh inactive, Giardia growth inactive[10.4 µM], Mammal cell tox inactive, Giardia FBPA inh-2 5.6µM, Rabbit aldolase inconclusive and GAPDH coupling 7.9µM.
For CCCC1NC(=O)c2cc3ccccc3cc2-n2c1nc1ccc(F)cc1c2=O (configuration not stated) the results were RE007 growth inh inactive and Tb PYK inh inactive.
Screening CCN1CCc2c(sc(NC(=O)C3CCCCC3)c2C(=O)OC)C1 returned CHX counter inactive, RE007 growth inh inactive, Tb PYK inh inactive, Giardia FBPA inh-1 18µM, Shiga toxin inh inactive, LmPK inh inactive, Giardia growth inactive, Mammal cell tox inactive, Giardia FBPA inh-2 inactive, Rabbit aldolase inactive and GAPDH coupling inactive.
`C=CCN(CC#CCOc1ccccc1OC)CC=C` gave CHX counter inactive, Giardia FBPA inh-1 20µM, Shiga toxin inh inactive, LmPK inh inactive, Giardia growth inactive[10.4 µM], Mammal cell tox inactive, Giardia FBPA inh-2 inactive, Rabbit aldolase inactive and GAPDH coupling inactive.
Screening Cc1ccc(C=C2C(Cl)=C(Cl)C(Cl)=C2Cl)cc1 returned CHX counter inactive, RE007 growth inh inactive, Tb PYK inh inactive, Giardia FBPA inh-1 16µM, Shiga toxin inh inactive, LmPK inh inactive, Giardia growth inactive[10.4 µM], Mammal cell tox inactive, Giardia FBPA inh-2 inactive, Rabbit aldolase inactive and GAPDH coupling inactive.
Screening Cc1nnc(NC(=O)CN2CC(C)OC(C)C2)s1 (configuration not stated) returned CHX counter inactive, RE007 growth inh inactive, Tb PYK inh inactive, Giardia FBPA inh-1 2.5µM, Shiga toxin inh inactive, LmPK inh inactive, Giardia growth inactive, Mammal cell tox inactive, Giardia FBPA inh-2 inactive, Rabbit aldolase inactive and GAPDH coupling inactive.
For Cc1ccc2c(=O)c(C(=O)c3ccc(F)cc3)cn(CC(=O)NCc3ccccc3Cl)c2n1 the results were Tb PYK inh inactive.
Cc1ccc(S(=O)(=O)N2CCOCC2)cc1NC(=O)CNCc1cccnc1 was read as CHX counter inactive, RE007 growth inh inactive, Tb PYK inh inactive, Giardia FBPA inh-1 16µM, Shiga toxin inh inactive, LmPK inh inactive, Giardia growth inactive[10.4 µM], Mammal cell tox inactive, Giardia FBPA inh-2 inactive, Rabbit aldolase inactive and GAPDH coupling inactive.
COc1ccccc1N1CCN(C(C)C(=O)N2CC(C)OC(C)C2)CC1 (configuration not stated) was read as CHX counter inactive, RE007 growth inh inactive, Tb PYK inh inactive, Giardia FBPA inh-1 5.6µM, Shiga toxin inh inactive, LmPK inh inactive, Giardia growth inactive[10.4 µM], Mammal cell tox inactive, Giardia FBPA inh-2 inactive, Rabbit aldolase inactive and GAPDH coupling inactive.
Screening CCc1nnc(NC(=O)CN2CCCC(C)C2)s1 (configuration not stated) returned CHX counter inactive, RE007 growth inh inactive, Tb PYK inh inactive, Giardia FBPA inh-1 4µM, Shiga toxin inh inactive, LmPK inh inactive, Giardia growth inactive[10.4 µM], Mammal cell tox inactive, Giardia FBPA inh-2 inactive, Rabbit aldolase inactive and GAPDH coupling inactive.
`C/C=C/c1ccc(OC)cc1` gave Giardia FBPA inh-1 inactive.
COc1cc(OC)cc(C(=O)Nc2ccc([N+](=O)[O-])cn2)c1 was read as CHX counter inactive, RE007 growth inh inactive, Tb PYK inh inactive, Giardia FBPA inh-1 inactive, Shiga toxin inh inactive and LmPK inh inactive.
